Assay results: PubChem BioAssay AID1159580 (chemical genetic matrix, 2015)
Screen size: about 5,500 compounds; about 2,000 (36%) were called active. About 18% were inconclusive and are not listed. No stated cut-off is given here; in the data, active means normalized growth mostly below about 0.91 (no sharp cut-off); inconclusive means no clear call, values can overlap the other calls; inactive means mostly above about 0.92. The list shows a part of the results.

Experiment: chemical genetic growth profiling, strain panel (AID 1159580);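 further: tested at 20 µM; growth read once vehicle control cultures reached saturation at 30 °C; 1 = growth at the plate median or of vehicle wells; lower values mean less growth of the strain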
Details: S. cerevisiae deletion strains, growth OD
[1] = locus YGR078C, strain PAC10, active compounds read low
[2] = locus YMR263W, strain SAP30, active compounds read low
[3] = locus YMR307W, strain GAS1, active compounds read low
[4] = locus YPL055C, strain LGE1, active compounds read low

Measured: normalized growth

CC(C)CCCC(C)[C@H]1CCC2C3CC[C@H]4CC(=O)CC[C@]4(C)C3CC[C@@]21C (some centres not stated)
inactive: locus YAL021C, strain ccr4, active compounds read low 0.957 | locus YAL026C, strain drs2, active compounds read low 1 | locus YAL030W, strain snc1, active compounds read low 0.996 | locus YBL061C, strain skt5, active compounds read low 0.998 | locus YBR009C, strain hhf1, active compounds read low 1.03 | locus YBR023C, strain chs3, active compounds read low 0.989 | locus YBR171W, strain sec66, active compounds read low 0.991 | locus YBR231C, strain swc5, active compounds read low 1.01 | locus YBR279W, strain paf1, active compounds read low 0.997 | locus YCL011C, strain gbp2, active compounds read low 0.975 | locus YCL016C, strain dcc1, active compounds read low 0.995 | locus YCL061C, strain MRC1, active compounds read low 0.977 | locus YCL069W, strain vba3, active compounds read low 0.992 | locus YCR088W, strain abp1, active compounds read low 0.982 | locus YDL005C, strain med2, active compounds read low 0.986 | locus YDL040C, strain nat1, active compounds read low 0.984 | locus YDR001C, strain nth1, active compounds read low 0.987 | locus YDR069C, strain doa4, active compounds read low 0.993 | locus YDR137W, strain rgp1, active compounds read low 0.958 | locus YDR159W, strain sac3, active compounds read low 0.984 | locus YDR195W, strain ref2 0.974 | locus YDR297W, strain sur2, active compounds read low 0.983 | locus YDR334W, strain swr1, active compounds read low 0.96 | locus YDR335W, strain msn5, active compounds read low 0.97 | locus YDR392W, strain spt3, active compounds read low 0.97 | locus YEL003W, strain gim4, active compounds read low 0.981 | locus YEL037C, strain rad23, active compounds read low 0.987 | locus YEL061C, strain CIN8 (second series), active compounds read low 0.98 | locus YER015W, strain faa2, active compounds read low 1.02 | locus YER016W, strain bim1, active compounds read low 0.985 | locus YER111C, strain swi4, active compounds read low 0.995 | locus YER155C, strain BEM2 (second series), active compounds read low 1.01 | locus YFR010W, strain ubp6, active compounds read low 0.969 | locus YGL167C, strain pmr1, active compounds read low 0.998 | locus YGL173C, strain kem1, active compounds read low 0.988 | locus YGL227W, strain vid30, active compounds read low 0.994 | locus YGL240W, strain doc1, active compounds read low 1.03 | locus YGL253W, strain hxk2, active compounds read low 0.984 | locus YHR013C, strain ard1, active compounds read low 0.972 | locus YHR027C, strain rpn1, active compounds read low 0.986 | locus YHR142W, strain chs7, active compounds read low 0.93 | locus YJL092W, strain hpr5, active compounds read low 0.961 | locus YJL095W, strain BCK1 (second series), active compounds read low 1.01 | locus YJL115W, strain asf1, active compounds read low 0.971 | locus YJL129C, strain trk1, active compounds read low 0.935 | locus YJL154C, strain vps35, active compounds read low 0.992 | locus YJL164C, strain tpk1, active compounds read low 0.979 | locus YJL166W, strain qcr8, active compounds read low 0.992 | locus YJL187C, strain SWE1, active compounds read low 0.991 | locus YKL160W, strain elf1, active compounds read low 0.963 | locus YKR026C, strain gcn3, active compounds read low 0.991 | locus YKR091W, strain srl3, active compounds read low 0.984 | locus YLL001W, strain dnm1, active compounds read low 0.987 | locus YLL026W, active compounds read low 0.997 | locus YLL041C, strain sdh2, active compounds read low 0.979 | locus YLR027C, strain aat2, active compounds read low 0.988 | locus YLR221C, strain rsa3, active compounds read low 0.962 | locus YLR258W, strain gsy2, active compounds read low 1.01 | locus YLR262C, strain YPT6 (second series), active compounds read low 1 | locus YLR320W, strain mms22, active compounds read low 0.993 | locus YLR342W, strain FKS1, active compounds read low 0.993 | locus YLR357W, strain rsc2, active compounds read low 0.996 | locus YLR370C, strain arc18, active compounds read low 0.98 | locus YLR384C, strain iki3, active compounds read low 0.996 | locus YML120C, strain ndi1, active compounds read low 0.949 | locus YMR058W, strain fet3, active compounds read low 0.973 | locus YMR125W, strain sto1, active compounds read low 0.981 | locus YMR129W, active compounds read low 0.957 | locus YMR205C, strain PFK2, active compounds read low 1.02 | locus YMR231W, strain pep5, active compounds read low 0.985 | locus YNL071W, strain lat1, active compounds read low 0.989 | locus YNL209W, strain ssb2, active compounds read low 0.992 | locus YNL248C, strain rpa49, active compounds read low 0.935 | locus YNL322C, strain KRE1 (second series), active compounds read low 0.981 | locus YNR049C, strain mso1, active compounds read low 0.986 | locus YOR001W, strain rrp6, active compounds read low 0.941 | locus YOR070C, strain gyp1, active compounds read low 0.994 | locus YOR080W, strain dia2, active compounds read low 0.976 | locus YOR083W, strain WHI5, active compounds read low 0.952 | locus YOR106W, strain vam3, active compounds read low 0.974 | locus YOR265W, strain rbl2, active compounds read low 0.989 | locus YOR270C, strain vph1, active compounds read low 0.981 | locus YOR290C, strain snf2, active compounds read low 0.976 | locus YPL051W, strain arl3, active compounds read low 0.975 | locus YPL078C, strain atp4, active compounds read low 0.949 | locus YPL106C, strain sse1, active compounds read low 1.01 | locus YPL240C, strain hsp82, active compounds read low 0.987

CC(C)CCCC(C)C1CCC2C3CCC4CC(=O)CCC4(C)C3CCC12C (configuration not stated)
inactive: locus YAL013W, strain DEP1, active compounds read low 1.01 | locus YBR021W, strain FUR4, active compounds read low 1.02 | locus YBR229C, strain ROT2, active compounds read low 1 | locus YCL029C, strain bik1, active compounds read low 1.02 | locus YDL035C, strain GPR1, active compounds read low 1.06 | locus YDL074C, strain BRE1, active compounds read low 1.07 | locus YDL101C, strain DUN1, active compounds read low 1.02 | locus YDL134C, strain PPH21, active compounds read low 1.03 | locus YDL185W, strain tfp1, active compounds read low 1.01 | locus YDL192W, strain arf1, active compounds read low 1.05 | locus YDR101C, strain arx1, active compounds read low 1.02 | locus YDR150W, strain NUM1, active compounds read low 1 | locus YDR162C, strain NBP2, active compounds read low 1.05 | locus YDR318W, strain mcm21, active compounds read low 1.01 | locus YDR388W, active compounds read low 1.02 | locus YDR502C, strain sam2, active compounds read low 1.01 | locus YEL061C, strain CIN8, active compounds read low 1.02 | locus YER110C, active compounds read low 1.02 | locus YER155C, strain BEM2, active compounds read low 1 | locus YER167W, strain BCK2, active compounds read low 1 | locus YGL078C, strain dbp3, active compounds read low 1.02 | locus YGL086W, strain mad1, active compounds read low 1.02 | locus YGL248W, strain PDE1, active compounds read low 1.04 | [1] 1.03 | locus YGR135W, strain pre9, active compounds read low 1.03 | locus YGR252W, strain gcn5, active compounds read low 1 | locus YHR030C, strain SLT2, active compounds read low 1.02 | locus YHR079C, strain IRE1 (second series), active compounds read low 1 | locus YHR094C, strain hxt1, active compounds read low 1.04 | locus YHR129C, strain ARP1, active compounds read low 1.02 | locus YHR200W, strain rpn10, active compounds read low 1.01 | locus YIL066C, strain RNR3, active compounds read low 1.05 | locus YIL073C, strain SPO22, active compounds read low 1.11 | locus YIL125W, strain kgd1, active compounds read low 1.01 | locus YIR030C, strain dcg1, active compounds read low 1.02 | locus YJL095W, strain BCK1, active compounds read low 1.06 | locus YJL134W, strain LCB3, active compounds read low 1.01 | locus YJL168C, strain set2, active compounds read low 1.01 | locus YJL187C, strain SWE1 (second series), active compounds read low 1.03 | locus YJR043C, strain POL32, active compounds read low 1.02 | locus YJR075W, strain HOC1, active compounds read low 1.03 | locus YKL009W, strain mrt4, active compounds read low 1.06 | locus YKL068W, active compounds read low 1.01 | locus YKL085W, strain MDH1 (second series), active compounds read low 1.02 | locus YKL085W, strain MDH1, active compounds read low 1.02 | locus YKL190W, strain CNB1, active compounds read low 1 | locus YKR001C, strain vps1, active compounds read low 1.09 | locus YLR039C, strain RIC1, active compounds read low 1.08 | locus YLR058C, strain SHM2, active compounds read low 1.03 | locus YLR102C, strain apc9, active compounds read low 1.02 | locus YLR262C, strain YPT6, active compounds read low 1.09 | locus YLR268W, strain sec22, active compounds read low 1.06 | locus YLR330W, strain CHS5, active compounds read low 1.02 | locus YLR342W, strain FKS1 (second series), active compounds read low 1.06 | locus YLR371W, strain rom2, active compounds read low 1.01 | locus YLR418C, strain cdc73, active compounds read low 1.05 | locus YML016C, strain PPZ1, active compounds read low 1.02 | locus YML032C, strain rad52, active compounds read low 1.02 | locus YML124C, strain tub3, active compounds read low 1.01 | locus YMR078C, strain ctf18, active compounds read low 1.01 | locus YMR223W, strain ubp8, active compounds read low 1.04 | [2] 1.02 | [3] 1.19 | locus YNL067W, strain RPL9B, active compounds read low 1.02 | locus YNL128W, strain TEP1, active compounds read low 1.06 | locus YNL153C, strain GIM3, active compounds read low 1.03 | locus YNL233W, strain BNI4, active compounds read low 1 | locus YNL250W, strain rad50, active compounds read low 1.02 | locus YNL271C, strain bni1, active compounds read low 1.01 | locus YNL298W, strain CLA4, active compounds read low 1.01 | locus YNL307C, strain MCK1, active compounds read low 1.01 | locus YNL322C, strain KRE1, active compounds read low 1.01 | locus YNR052C, strain pop2, active compounds read low 1.01 | locus YOL012C, strain htz1 1.43 | locus YOL147C, strain pex11, active compounds read low 1.01 | locus YOR061W, strain CKA2, active compounds read low 1.04 | locus YOR069W, strain VPS5, active compounds read low 1.01 | locus YOR136W, strain idh2, active compounds read low 1.02 | locus YOR144C, strain elg1, active compounds read low 1.01 | locus YOR184W, strain ser1, active compounds read low 1.07 | locus YOR316C, strain cot1, active compounds read low 1.02 | [4] 1.03 | locus YPL241C, strain CIN2, active compounds read low 1.01 | locus YPR119W, strain clb2, active compounds read low 1.01 | locus YPR141C, strain kar3, active compounds read low 1.02 | locus YPR163C, strain tif3, active compounds read low 1.03 | locus YPR167C, strain met16, active compounds read low 1.02 | strain wtn01, active compounds read low 1.04

CC(=O)[C@H]1CC[C@H]2[C@@H]3CC[C@H]4C[C@H](O)CC[C@]4(C)[C@H]3C(=O)C[C@]12C
inactive: locus YAL040C, strain CLN3, active compounds read low 0.999 | locus YCL061C, strain MRC1 (second series), active compounds read low 0.995 | locus YDR363W, strain ESC2, active compounds read low 0.983 | locus YER002W, strain NOP16, active compounds read low 0.993 | [1] 0.994 | [2] 1 | [3] 0.981 | locus YNL175C, strain NOP13, active compounds read low 0.974 | locus YNL197C, strain WHI3, active compounds read low 0.994 | locus YNL224C, strain SQS1, active compounds read low 1.01 | locus YOR083W, strain WHI5 (second series), active compounds read low 0.997 | [4] 0.947
